Screening data deposited in PubChem by National Center for Advancing Translational Sciences (NCATS).
ATXN2 expr inh: reduces ATXN2 reporter expression in HEK-293 cells. HEK-293 ATXN2-luciferase reporter, luminescence, 24 h. Potency, µM (series often up to 57 µM), for inactives: top-dose activity change, negative = inhibition, most hits filed as inhibitors. actives 0.72% (n = 360,000); also: % is scaled to controls: 0 for no effect and ±100 for the full control effect; nearly all actives have a fitted effect of over 55% in size
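qHTS (up to 57 uM final) was run with 24 h compound exposure of reporter cells at 37 °C. Each well was multiplexed: SteadyGlo luminescence measured ATXN2-luciferase expression after a fluorogenic Gly-Phe-AFC viability readout (25 uM final).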
S2 tox: cell viability loss in ATXN counter-screen; S2 cells (HEK-293 line with an ATXN2-luciferase reporter) viability, CellTiter-Fluor protease fluorescence, 24 h; actives 0.49% (n = 400,000); Potency, µM (top dose mostly 56.7 µM), most hits filed as cytotoxic; also: nearly all actives have a fitted effect of over 40% in size
HT1080NT lethal: kills 2HG-producing HT-1080-NT fibrosarcoma cells. actives 1.6% (n = 360,000). AID 686970. HT-1080-NT fibrosarcoma viability, CellTiter-Glo ATP luminescence, 48 h. Potency, µM (highest dose often 46.1 µM), inactives show top-dose activity, negative = less viability, usual class: cytotoxic;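 also: NT is the 2HG producing partner of a matched IDH1 knockdown line; 0% = DMSO-treated cells and -100% = media-only wells without cells; nearly all actives have a fitted effect of over 55% in size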
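750 cells/well, RPMI + 5% FBS; 2 h settle, compound pin-transfer, 48 h at 37 degrees C. CellTiter-Glo 10 min RT, luminescence. Normalized to DMSO and media-only wells.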
HT1080 IDH1KD tx: HT-1080 IDH1 knockdown cell toxicity (counter line); HT-1080 IDH1 knockdown viability, ATP luminescence, 48 h; Potency, µM (doses to about 46.1 µM), inactives show at the highest dose activity, negative = toxicity, actives largely listed as cytotoxic; actives 2% (n = 360,000); AID 686971;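 also: 0% = DMSO wells and -100% = cell-free medium wells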
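Assay cells: HT-1080 with IDH1 knockdown, 750 per well, RPMI/5% FBS. Exposure: 48 h at 37 °C following 2 h pre-incubation. Read: CellTiter-Glo luminescence; fitted concentration-response, curve class assigned.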
KB-3-1 tox: KB-3-1 parental cell cytotoxicity | KB-3-1 viability, CellTiter-Glo ATP luminescence, 72 h | Potency, µM (doses to about 46.1 µM), hits mostly cytotoxic | actives 1.4% (n = 400,000) | AID 1347075; also: % is scaled to controls: 0 for no effect and ±100 for the full control effect; nearly all actives have a fitted effect of over 60% in size
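Viability of parental KB-3-1 cells, measured by CellTiter-Glo luminescence, followed a 72 h incubation at 37 °C with pinned compounds in phenol-red-free DMEM containing 10% FBS.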
KB-V1 MDR tox: KB-V1 MDR subline cytotoxicity | KB-V1 MDR cells viability, CellTiter-Glo, 72 h | Potency, µM (doses to about 46.1 µM), hits mostly cytotoxic | actives 3.4% (n = 400,000) | AID 1347076; also: % is scaled to controls: 0 for no effect and ±100 for the full control effect; nearly all actives have a fitted effect of over 60% in size
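Readout: CellTiter-Glo luminescence, 10 min after addition. Cells: KB-V1 MDR subline, 72 h at 37 degrees C with compound. Analysis: corrected, normalized data fitted to concentration-effect curves.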
Starred values were filed as active, the others as inactive. Hits are enriched below; roughly 6.2% of the tested compounds scored in any of these assays. Calls follow the shape of the dose curve; as a rule, active = well fitted curve in the direction sought with a large enough effect; inconclusive = small, poorly fitted or top-dose-only effect, or another doubt; inactive = no such curve, though single readings can be large; an effect the other way counts as inactive or inconclusive. Potency is read from the fitted curve at half-maximal effect.

`COc1ccccc1Nc1nnc(SCC2CCCCO2)s1` (stereo not given) gave ATXN2 expr inh -16%, S2 tox inactive, HT1080NT lethal 16µM*, HT1080 IDH1KD tx 15µM*, KB-3-1 tox 16µM* and KB-V1 MDR tox 9.2µM*.
Screening Cc1ccc(C)c(NC(=O)Cn2c(=O)n(CCC(C)C)c(=O)c3cccnc32)c1 returned ATXN2 expr inh -2%, S2 tox inactive, KB-3-1 tox inactive and KB-V1 MDR tox inactive.
Cc1ccc(Nc2cc(C)nc(NCc3ccccc3)n2)cc1 was read as S2 tox inactive, HT1080NT lethal 21µM*, HT1080 IDH1KD tx 18µM*, KB-3-1 tox inconclusive and KB-V1 MDR tox 12µM*.
`N=c1sc2ccccc2n1-c1ccccc1` gave ATXN2 expr inh 1%, S2 tox inactive, HT1080NT lethal -10%, HT1080 IDH1KD tx inconclusive, KB-3-1 tox inconclusive and KB-V1 MDR tox inconclusive.
Screening Cc1ccc(C(C(=O)NC2CCCCC2)N(C(=O)Cc2c[nH]c3ccccc23)c2ccccc2C)o1 (stereo not given) returned ATXN2 expr inh -16%, S2 tox inconclusive, HT1080NT lethal 15µM*, HT1080 IDH1KD tx 23µM*, KB-3-1 tox inconclusive and KB-V1 MDR tox inconclusive.
`COc1ccc2c(c1)c1c(c(=O)n(-c3cccc(Cl)c3)c(=O)n1C)n2C` gave ATXN2 expr inh 1%, S2 tox inactive, KB-3-1 tox inactive and KB-V1 MDR tox inconclusive.
`COc1ccc2c(c1)[N+](C)(C)C(C)(C)C=C2C` gave S2 tox inactive, HT1080NT lethal 0%, HT1080 IDH1KD tx 2%, KB-3-1 tox inactive and KB-V1 MDR tox inactive.
Screening CCCc1ccc(OCc2ccc(C(=O)N3CCN(c4ccccn4)CC3)o2)c(OC)c1 returned ATXN2 expr inh inconclusive, S2 tox inactive, HT1080NT lethal inconclusive, HT1080 IDH1KD tx inconclusive, KB-3-1 tox inactive and KB-V1 MDR tox 3.7µM*.
For Cc1ccc(Cl)cc1N1CCN(C(=O)c2c(C)oc3ncnc(N4CCCCC4)c23)CC1 the results were ATXN2 expr inh 28µM*, S2 tox inconclusive, KB-3-1 tox inactive and KB-V1 MDR tox inactive.
Screening C=CCOc1cc(Cl)ccc1C(=O)NCCN(CC)CC returned ATXN2 expr inh -10% and S2 tox inactive.
Screening CC(C)(C)c1cc(NCCCn2ccnc2)n2ncc(-c3ccc(Cl)cc3)c2n1 returned ATXN2 expr inh inconclusive, S2 tox inconclusive, HT1080NT lethal 10µM*, HT1080 IDH1KD tx 10µM*, KB-3-1 tox inactive and KB-V1 MDR tox inconclusive.
For O=C(Nc1ccc(Cl)cc1)Nc1csc([N+](=O)[O-])c1 the results were ATXN2 expr inh inconclusive, S2 tox inactive, HT1080NT lethal 13µM*, HT1080 IDH1KD tx 10µM*, KB-3-1 tox inactive and KB-V1 MDR tox inconclusive.
Screening COc1ccc(Cl)cc1-n1nnc(-c2nsc(NC(=O)c3ccccc3Cl)n2)c1C returned ATXN2 expr inh 2%, S2 tox inactive, KB-3-1 tox inactive and KB-V1 MDR tox inactive.
For CC1CCCC(C)N1C(=O)CSCc1ccc(Cl)cc1 (stereo not given) the results were ATXN2 expr inh 9%, S2 tox inactive, HT1080NT lethal 1%, HT1080 IDH1KD tx 2%, KB-3-1 tox inconclusive and KB-V1 MDR tox 18µM*.
`O=C(NNc1ccc(Cl)cc1)c1cccs1` gave ATXN2 expr inh inconclusive, S2 tox inactive, HT1080NT lethal 4.6µM*, HT1080 IDH1KD tx 6.5µM*, KB-3-1 tox inactive and KB-V1 MDR tox inactive.
